Compounds without any hit were thinned out: in the full panel of roughly 83,000, 20% have a hit.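 Activity criterion: percent growth below 10, measured after cells in 96-well plates were exposed to a single compound concentration for 48 hours.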 Values without a mark were called inactive. The source made the active and inactive calls.

Test systems include DU-145 prostate; K-562 leukemia; MALME-3M melanoma; MDA-MB-231 breast; RXF 393 renal; SF-268 CNS; SF-295 CNS; SF-539 CNS; UACC-257 melanoma; M14 melanoma.
Common to all, as to assay: NCI-60 one-dose screen, 48 h (100 = growth as untreated, 0 = no growth, -100 = all killed)
Common to all, as to conditions: 10 µM unless noted

In the case of `CCSc1nc(Nc2ccc(S(=O)(=O)Nc3ccon3)cc2)c(C#N)c(-c2cccc(Br)c2)n1`, the growth was 112% in the test with DU-145 prostate; 77.9% with K-562 leukemia; 105% with MALME-3M melanoma; 97% with MDA-MB-231 breast; 94.7% in the test on RXF 393 renal; 99.3% with SF-268 CNS. Also, the growth in the test with SF-295 CNS is 82%; in the test on SF-539 CNS, 82.2%; with UACC-257 melanoma, 115%; in the test on M14 melanoma it was 104%.
For `COc1ccc2c3c(ccc2c1)C(=O)/C(=C\O)CC3`, the growth was 111% in the test on DU-145 prostate; 82.7% in the test on K-562 leukemia; 135% in the test with MALME-3M melanoma; 102% with MDA-MB-231 breast; 119% in the test on RXF 393 renal; 93.6% in the test with SF-268 CNS. For the same compound, the growth was 107% with SF-295 CNS, 96.4% with SF-539 CNS, 101% in the test with UACC-257 melanoma and 122% with M14 melanoma.
Regarding `OC(c1cc(-c2cccc(Cl)c2)nc2ccccc12)C1CCCCN1` (centres undefined), the growth was -33.8% (active) in the test on DU-145 prostate; -47.2% (active) in the test on K-562 leukemia; -69.6% (active) in the test on MALME-3M melanoma; -6.36% (active) with MDA-MB-231 breast; -46.4% (active) in the test with RXF 393 renal; 21.4% in the test on SF-268 CNS. In addition, the growth is -47.5% (active) in the test with SF-295 CNS, -52.9% (active) in the test with SF-539 CNS, -91.9% (active) in the test on UACC-257 melanoma and -81.5% (active) with M14 melanoma.
Turning to `C(#Cc1ccccc1C#Cc1ccccn1)c1ccc(OCCCCCCOc2ccc(C#Cc3ccccc3C#Cc3ccccn3)cc2)cc1`, the growth is 76.2% with DU-145 prostate; 31.6% in the test on K-562 leukemia; 99.6% in the test on MALME-3M melanoma; 35.3% in the test with MDA-MB-231 breast; 45.6% with RXF 393 renal; 88.9% in the test with SF-268 CNS. Further, the growth in the test on SF-295 CNS is -3.2% (active); in the test with SF-539 CNS, 25.4%; in the test with UACC-257 melanoma, 34.2%; in the test on M14 melanoma it was 23.4%.
With `Cc1ccc2nc3c(n2c1)C(=O)C(=O)c1ccccc1-3`, the growth is -89.5% (active) with DU-145 prostate; -48.3% (active) with K-562 leukemia; -85.2% (active) in the test on MALME-3M melanoma; -48.8% (active) in the test on MDA-MB-231 breast; -91.3% (active) in the test on RXF 393 renal; -78.2% (active) in the test with SF-268 CNS. Besides, the growth is -71.1% (active) with SF-295 CNS, -90.1% (active) in the test on SF-539 CNS, -90.3% (active) in the test on UACC-257 melanoma and -81.3% (active) with M14 melanoma.
As for `O=C(Nc1cccc(-n2cc(-c3ccncc3)c(-c3cc(O)cc(Cl)c3)n2)c1)Nc1ccc(Cl)c(Cl)c1`, the growth in the test on DU-145 prostate was -15.1% (active); in the test on K-562 leukemia, 1.06% (active); in the test with MALME-3M melanoma, -35.1% (active); with MDA-MB-231 breast it was -38.1% (active); in the test on RXF 393 renal, -70.3% (active); in the test on SF-268 CNS it was 16.2%. In addition, the growth was -50.5% (active) in the test on SF-295 CNS, -29% (active) with SF-539 CNS, -70.7% (active) with UACC-257 melanoma and -69.2% (active) with M14 melanoma.
For the compound `Cc1cc(C)cc(S(=O)(=O)n2ccc(-c3ccc4c(c3)CCC(C)(C)O4)n2)c1`, the growth was 89.8% in the test on DU-145 prostate; 85.7% with K-562 leukemia; 82.9% in the test with MALME-3M melanoma; 93.5% with MDA-MB-231 breast; 77.3% with RXF 393 renal; 88.3% in the test on SF-268 CNS. Moreover, the growth in the test on SF-295 CNS is 85%; in the test with SF-539 CNS it was 99.9%; in the test on UACC-257 melanoma it was 89.6%; in the test with M14 melanoma, 82.7%.
For the compound `COc1cc(/C=C/C(=O)c2c(C)n([O-])c3ccccc3[n+]2=O)cc(OC)c1OC`, the growth in the test on DU-145 prostate is 32.6%; in the test with K-562 leukemia, 21.8%; in the test on MALME-3M melanoma, 66.2%; in the test with MDA-MB-231 breast it was 78.9%; in the test on RXF 393 renal, 53.9%; in the test with SF-268 CNS, 43.6%. Besides, the growth with SF-295 CNS was 46.8%; with SF-539 CNS, 75.5%; in the test with UACC-257 melanoma it was 54.4%; in the test on M14 melanoma, 60.2%.
`CNNc1ncnc2c1cnn2-c1ccc(S(N)(=O)=O)cc1`: the growth in the test with DU-145 prostate was 112%; in the test on K-562 leukemia it was 78.3%; in the test with MALME-3M melanoma, 112%; in the test on MDA-MB-231 breast, 89.5%; in the test on RXF 393 renal, 16%; in the test on SF-268 CNS, 106%. Besides, the growth in the test with SF-295 CNS is 84%; with SF-539 CNS, 93.8%; in the test on UACC-257 melanoma it was 89%; in the test with M14 melanoma, 95%.
As to `COc1cc(C(=O)c2cc3c(cc2C)OCO3)cc(OC)c1OC`, the growth is 21.5% in the test with DU-145 prostate; 13.7% in the test on K-562 leukemia; 50.4% with MALME-3M melanoma; 23.3% in the test with MDA-MB-231 breast; 42.9% in the test with RXF 393 renal; 43.1% in the test on SF-268 CNS. The growth is -50.4% (active) with SF-295 CNS, 6.27% (active) in the test with SF-539 CNS and 22.5% with M14 melanoma.
With `CC(=O)OCC(=O)[C@@]1(O)CC[C@H]2[C@@H]3CCC4=CC(=O)CC[C@]4(C)[C@@]3(F)[C@@H](O)C[C@@]21C`, the growth is 96% with DU-145 prostate; 108% with K-562 leukemia; 120% in the test with MALME-3M melanoma; 103% with MDA-MB-231 breast; 129% with RXF 393 renal; 91.5% in the test with SF-268 CNS. Moreover, the growth with SF-295 CNS is 115%; in the test with SF-539 CNS it was 90.8%; in the test with UACC-257 melanoma, 94.6%; in the test on M14 melanoma it was 85.7%.
Consider `O=C(CSc1nnc(-c2cc(-c3ccccc3)nc3ccccc23)o1)c1ccc(Br)cc1`, for which the growth was 106% with DU-145 prostate; 91% in the test with K-562 leukemia; 97.3% with MALME-3M melanoma; 95.4% in the test on MDA-MB-231 breast; 108% with RXF 393 renal; 93.8% with SF-268 CNS. The growth was 107% with SF-295 CNS, 99.6% in the test on SF-539 CNS, 111% with UACC-257 melanoma and 101% in the test on M14 melanoma.
For `Oc1c(Cl)cc(Oc2cc(Cl)c(O)c(CN3CCOCC3)c2)cc1CN1CCOCC1`, the growth is 101% in the test on DU-145 prostate; 81.4% in the test on K-562 leukemia; 105% in the test with MALME-3M melanoma; 96.6% in the test on MDA-MB-231 breast; 104% in the test on RXF 393 renal; 87.9% with SF-268 CNS. The growth was 99.4% in the test on SF-295 CNS, 98.2% in the test with SF-539 CNS, 86.4% in the test with UACC-257 melanoma and 105% in the test on M14 melanoma.

The values are drawn from PubChem BioAssay (NCI).
